In PMC7862700, “An all-to-all approach to the identification of sequence-specific readers for epigenetic DNA modifications on cytosine”:

What was measured:
Assay in all cases: DAPPL (digital affinity profiling via proximity ligation, sequencing); 10 mM Tris-HCl pH 7.5, 50 mM NaCl, 1 mM DTT, 4% glycerol, room temperature, 30 min; GST-TFs on glutathione beads, 16-mer random dsDNA library, 0.1% formaldehyde crosslink after washing; high values mean tight binding
FEV = target: T1, FEV (Homo sapiens, UniProt Q99581 1-238); conditions: protein: recombinant; tags: N-terminal GST; dsDNA, one strand shown
T1 sequence: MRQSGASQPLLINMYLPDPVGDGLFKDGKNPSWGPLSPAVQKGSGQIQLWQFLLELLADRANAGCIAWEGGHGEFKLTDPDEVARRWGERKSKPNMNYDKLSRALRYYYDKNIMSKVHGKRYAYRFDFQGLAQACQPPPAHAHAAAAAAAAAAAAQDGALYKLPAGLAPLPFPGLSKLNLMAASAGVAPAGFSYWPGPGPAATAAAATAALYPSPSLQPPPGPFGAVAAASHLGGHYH
Outline: (§1)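 In yeast, human transcription factors were expressed with a GST fusion, then pulled down on glutathione beads and given DNA barcodes. Pooled with a tag-only sample, they were exposed to 200 nmole of a 16-mer random double-stranded DNA library (Tris/NaCl/DTT/glycerol buffer, room temperature, 30 min), washed, crosslinked with 0.1% formaldehyde, proximity-ligated using BsaI/T4 ligase for 1 h at 37 °C, PCR-amplified and read on an Illumina NextSeq500. Each hexamer's frequency of reads for a factor, divided by the matching frequency for the tag-only sample, gives the binding signal.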

ETV5 = ETV5 (Homo sapiens, UniProt P41161 1-510); conditions: protein: recombinant; tags: N-terminal GST; dsDNA, one strand shown
Outline: as §1

HSF1 = HSF1 (Homo sapiens, UniProt Q00613 1-529); conditions: protein: recombinant; tags: N-terminal GST; chain copies: 3; dsDNA, one strand shown
Outline: as §1

SPIC = target: T2, SPIC (Homo sapiens, UniProt Q8N5J4 1-248); conditions: protein: recombinant; tags: N-terminal GST; dsDNA, one strand shown
T2 sequence: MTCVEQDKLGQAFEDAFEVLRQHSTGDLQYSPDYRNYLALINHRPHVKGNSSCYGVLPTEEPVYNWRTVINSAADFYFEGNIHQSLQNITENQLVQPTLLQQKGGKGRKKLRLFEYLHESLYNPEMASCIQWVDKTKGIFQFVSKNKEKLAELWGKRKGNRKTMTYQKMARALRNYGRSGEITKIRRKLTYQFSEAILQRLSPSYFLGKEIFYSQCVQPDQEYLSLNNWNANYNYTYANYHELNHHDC
Outline: as §1

ELF4 = ELF4 (Homo sapiens, UniProt Q99607 1-663); conditions: protein: recombinant; tags: N-terminal GST; dsDNA, one strand shown
Outline: as §1

ELK4 = target: T3, ELK4 (Homo sapiens, UniProt P28324-2 1-405); conditions: protein: recombinant; tags: N-terminal GST; dsDNA, one strand shown
T3 sequence: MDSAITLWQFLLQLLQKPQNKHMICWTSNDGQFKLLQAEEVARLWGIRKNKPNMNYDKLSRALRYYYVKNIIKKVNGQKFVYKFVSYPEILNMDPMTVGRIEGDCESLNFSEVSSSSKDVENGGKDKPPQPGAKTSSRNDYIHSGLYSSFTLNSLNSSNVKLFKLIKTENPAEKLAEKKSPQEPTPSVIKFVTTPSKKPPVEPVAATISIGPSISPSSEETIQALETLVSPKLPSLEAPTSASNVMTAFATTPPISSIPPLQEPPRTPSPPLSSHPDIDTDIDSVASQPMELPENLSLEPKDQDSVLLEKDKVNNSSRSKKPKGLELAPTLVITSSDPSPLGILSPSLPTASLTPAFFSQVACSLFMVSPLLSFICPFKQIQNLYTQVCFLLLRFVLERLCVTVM
Outline: as §1

ETV2 = target: T4, ETV2 (Homo sapiens, UniProt O00321 1-342); conditions: protein: recombinant; tags: N-terminal GST; dsDNA, one strand shown
T4 sequence: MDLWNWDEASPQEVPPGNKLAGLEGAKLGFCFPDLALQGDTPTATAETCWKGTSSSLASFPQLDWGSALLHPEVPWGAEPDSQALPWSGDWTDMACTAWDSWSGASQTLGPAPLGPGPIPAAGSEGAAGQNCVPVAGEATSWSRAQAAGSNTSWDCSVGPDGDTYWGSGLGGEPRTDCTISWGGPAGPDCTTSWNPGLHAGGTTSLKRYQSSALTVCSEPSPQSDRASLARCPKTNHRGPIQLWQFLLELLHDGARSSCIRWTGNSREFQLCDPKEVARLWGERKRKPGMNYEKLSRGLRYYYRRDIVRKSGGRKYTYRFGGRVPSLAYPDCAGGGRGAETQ
Outline: as §1

ELF3 = target: T5, ELF3 (Homo sapiens, UniProt P78545 1-371); conditions: protein: recombinant; tags: N-terminal GST; dsDNA, one strand shown
T5 sequence: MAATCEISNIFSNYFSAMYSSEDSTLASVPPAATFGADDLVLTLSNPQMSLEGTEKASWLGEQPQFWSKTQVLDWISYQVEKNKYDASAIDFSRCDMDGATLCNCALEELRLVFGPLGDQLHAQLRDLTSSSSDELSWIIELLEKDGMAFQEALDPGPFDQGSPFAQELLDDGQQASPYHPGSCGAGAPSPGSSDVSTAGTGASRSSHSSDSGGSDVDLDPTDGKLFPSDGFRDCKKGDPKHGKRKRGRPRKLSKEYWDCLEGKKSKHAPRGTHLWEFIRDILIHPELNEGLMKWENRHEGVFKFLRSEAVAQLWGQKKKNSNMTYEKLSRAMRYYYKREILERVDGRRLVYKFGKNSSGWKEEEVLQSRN
Outline: as §1

CRX = CRX (Homo sapiens, UniProt O43186 1-299); conditions: protein: recombinant; tags: N-terminal GST; dsDNA, one strand shown
Outline: as §1

ETV5, sequence (P41161 whole entry): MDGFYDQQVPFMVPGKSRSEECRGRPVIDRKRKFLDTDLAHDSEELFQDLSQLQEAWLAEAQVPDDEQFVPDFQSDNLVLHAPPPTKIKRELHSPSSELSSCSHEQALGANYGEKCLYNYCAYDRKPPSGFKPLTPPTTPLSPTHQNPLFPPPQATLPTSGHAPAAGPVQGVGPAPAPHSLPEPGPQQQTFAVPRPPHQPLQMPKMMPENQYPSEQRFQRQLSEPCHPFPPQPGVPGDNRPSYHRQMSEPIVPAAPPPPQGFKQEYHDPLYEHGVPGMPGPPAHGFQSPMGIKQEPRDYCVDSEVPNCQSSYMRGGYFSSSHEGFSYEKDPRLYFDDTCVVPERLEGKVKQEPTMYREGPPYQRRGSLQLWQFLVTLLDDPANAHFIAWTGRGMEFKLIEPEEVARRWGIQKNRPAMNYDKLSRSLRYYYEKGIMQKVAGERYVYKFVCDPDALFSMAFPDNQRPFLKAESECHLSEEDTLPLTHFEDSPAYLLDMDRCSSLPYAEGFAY
ELF4, sequence (Q99607 whole entry): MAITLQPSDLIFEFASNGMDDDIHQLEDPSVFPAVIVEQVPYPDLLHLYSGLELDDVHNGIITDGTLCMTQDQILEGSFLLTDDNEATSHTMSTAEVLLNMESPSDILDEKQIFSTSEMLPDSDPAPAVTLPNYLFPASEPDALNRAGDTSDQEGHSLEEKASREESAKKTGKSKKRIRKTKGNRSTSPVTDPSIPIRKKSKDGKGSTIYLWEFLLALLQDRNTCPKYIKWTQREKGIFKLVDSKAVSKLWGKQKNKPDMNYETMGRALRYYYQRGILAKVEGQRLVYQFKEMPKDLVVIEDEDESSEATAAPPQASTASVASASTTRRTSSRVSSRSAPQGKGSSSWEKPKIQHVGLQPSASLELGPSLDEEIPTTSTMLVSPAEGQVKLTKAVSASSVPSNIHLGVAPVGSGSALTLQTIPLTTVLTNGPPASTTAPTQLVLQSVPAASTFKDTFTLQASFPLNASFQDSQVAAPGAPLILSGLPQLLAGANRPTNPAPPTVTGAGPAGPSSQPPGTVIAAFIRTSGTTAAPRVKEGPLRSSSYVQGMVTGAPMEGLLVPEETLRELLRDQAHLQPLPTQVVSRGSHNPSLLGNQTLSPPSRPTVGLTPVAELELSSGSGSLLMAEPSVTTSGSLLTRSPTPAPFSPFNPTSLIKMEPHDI
CRX, sequence (O43186 whole entry): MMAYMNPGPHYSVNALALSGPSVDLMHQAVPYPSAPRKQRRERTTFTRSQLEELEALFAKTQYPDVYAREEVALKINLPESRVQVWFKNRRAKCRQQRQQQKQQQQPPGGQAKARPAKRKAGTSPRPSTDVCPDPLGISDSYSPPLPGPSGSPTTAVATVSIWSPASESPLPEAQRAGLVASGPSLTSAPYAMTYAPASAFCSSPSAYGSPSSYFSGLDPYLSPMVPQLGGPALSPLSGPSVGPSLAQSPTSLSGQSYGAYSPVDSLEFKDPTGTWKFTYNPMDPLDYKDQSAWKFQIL
HSF1, sequence (Q00613 whole entry): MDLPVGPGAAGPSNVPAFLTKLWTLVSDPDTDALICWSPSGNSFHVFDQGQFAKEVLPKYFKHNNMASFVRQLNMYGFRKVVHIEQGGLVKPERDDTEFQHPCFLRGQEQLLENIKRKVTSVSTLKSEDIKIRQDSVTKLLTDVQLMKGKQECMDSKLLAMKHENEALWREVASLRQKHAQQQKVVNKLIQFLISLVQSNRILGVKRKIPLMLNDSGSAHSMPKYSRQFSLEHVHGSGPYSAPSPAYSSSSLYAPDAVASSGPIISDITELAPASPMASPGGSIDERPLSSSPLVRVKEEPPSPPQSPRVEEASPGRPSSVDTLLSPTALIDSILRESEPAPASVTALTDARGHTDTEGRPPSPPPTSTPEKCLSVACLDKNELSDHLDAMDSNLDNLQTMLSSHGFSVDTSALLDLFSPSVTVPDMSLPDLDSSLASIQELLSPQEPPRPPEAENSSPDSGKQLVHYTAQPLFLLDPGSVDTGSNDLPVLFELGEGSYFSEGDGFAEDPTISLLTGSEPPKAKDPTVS

## ATTCTT
FEV
  binding signal: 1.4 fold enrichment (6-mer frequency, TF over GST control)
ETV5
  binding signal: 1.4 fold enrichment (6-mer frequency, TF over GST control)
HSF1
  binding signal: 1.99 fold enrichment (6-mer frequency, TF over GST control)
SPIC
  binding signal: 1.56 fold enrichment (6-mer frequency, TF over GST control)
ELF4
  binding signal: 1.47 fold enrichment (6-mer frequency, TF over GST control)
ELK4
  binding signal: 1.51 fold enrichment (6-mer frequency, TF over GST control)
ETV2
  binding signal: 1.37 fold enrichment (6-mer frequency, TF over GST control)
ELF3
  binding signal: 1.45 fold enrichment (6-mer frequency, TF over GST control)
CRX
  binding signal: 1.77 fold enrichment (6-mer frequency, TF over GST control)
